In PubChem BioAssay AID651813 (National Center for Advancing Translational Sciences (NCATS), 2012):
The campaign covered roughly 2,100 compounds. About 1,100 (52%) were called active. Roughly 27% stayed inconclusive and do not appear here. The set was probably picked from earlier hits. The list shows a part of the results. Values without a mark were called inactive. Calls follow the shape of the dose curve; as a rule, active = well fitted inhibition curve with a large enough effect; inconclusive = small, poorly fitted or top-dose-only effect; inactive = no such curve, though single readings can be large or run the other way.
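Also: hits raise yellow fluorescence by blocking Vif-driven A3G-eYFP degradation; nearly all actives have a fitted effect of over 70% in size.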
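For max response in this document: max response given as percent of control signal.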
Potency is read from the fitted curve at half-maximal effect.

The compounds below were run against DNA dC->dU-editing enzyme APOBEC-3G (Homo sapiens) (UniProt Q9HC16) (assay: qHTS for inhibitors of Vif-A3G interactions: Cherry picks counterscreen). Settings: HeLa A3G-eYFP + Vif (tagged APOBEC3G with the HIV-1 protein that degrades it), eYFP fluorescence, 24 h.
Sequence of DNA dC->dU-editing enzyme APOBEC-3G (Homo sapiens) (Q9HC16 whole entry, looked up): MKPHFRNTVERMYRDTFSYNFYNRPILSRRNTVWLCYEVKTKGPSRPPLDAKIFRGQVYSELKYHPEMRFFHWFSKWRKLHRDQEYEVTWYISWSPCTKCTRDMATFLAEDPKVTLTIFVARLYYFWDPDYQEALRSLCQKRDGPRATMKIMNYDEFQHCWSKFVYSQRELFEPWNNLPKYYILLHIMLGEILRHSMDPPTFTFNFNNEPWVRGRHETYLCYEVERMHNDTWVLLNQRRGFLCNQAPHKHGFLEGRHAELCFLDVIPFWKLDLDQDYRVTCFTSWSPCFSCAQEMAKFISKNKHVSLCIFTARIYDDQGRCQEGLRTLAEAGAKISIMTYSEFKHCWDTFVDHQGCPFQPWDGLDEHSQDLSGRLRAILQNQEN
Source text: The recent discovery and characterization of host restriction factors, which provide a potent defense to invading retroviruses, has provided new targets for antiviral drug development. APOBEC3G (A3G) and APOBEC3F (A3F) are potent cytidine deaminases that block HIV-1 replication; HIV-1 expresses the Vif protein, which counteracts A3G and A3F by binding to them and inducing their proteasomal degradation. The Vif-A3G and Vif-A3F interactions provide two potential targets for development of small molecules which can interfere with the ability of Vif to degrade A3G or A3F. […] To identify inhibitors that can interfere with Vif mediated degradation of A3G and A3F, we have developed Hela cell lines that stably express A3G or A3F tagged with eYFP at the C-terminal end (A3G-eYFP or A3F-eYFP, respectively) and Vif. In the absence of an inhibitor, Vif induces degradation of A3G-eYFP and A3F-eYFP, and the cells are not fluorescent. In the presence of an inhibitor, it is expected that Vif will be unable to degrade A3G-eYFP and/or A3F-eYFP, resulting in an increase in yellow fluorescence. In this counterscreen assay, Vif A3G was screened against the cherry picks ordered from the MLSMR. NIH Chemical Genomics Center [NCGC] NIH Molecular Libraries Probe Centers Network [MLPCN] MLPCN Grant: MH093245 Assay Submitter (PI): Vinay Pathak, National Cancer Institute
A3G-Vif cells were harvested from T225 flask and resuspended in phenol free OPTI-MEM medium with 5% FBS. Then 5 uL of 140,000 cells/mL resuspended cells was dispensed into each well of low base Aurora COC 1,536-well plates (black walled, clear bottom) using a Multidrop Combi dispenser. After overnight culture at 37 deg C with 5% CO2, a total of 23 nL of compounds at 5 selected concentrations from the NPC or positive control (2 mM stock of MG132) in DMSO was transferred to each well of the assay plate using a pintool (Kalypsys, San Diego, CA), and the plates were further incubated at 37 deg C with 5% CO2 for 24 hours. After that, the plates were measured on Acumen Explorer (TTP Lab Tech). The fluorescence was detected by 488 nm/Ex and […].
For Cc1ccc2nc3sc(C(=O)N4CCCc5ccccc54)c(N)c3cc2c1, the Potency was 7.9 µM (active). With O=C1S/C(=C/c2ccc(N3CCOCC3)o2)C(=O)N1Cc1c(F)cccc1Cl the Potency was 2.8 µM (active). CCOc1cc(/C=C2\CN(C)C/C(=C\c3ccc(O)c(OCC)c3)C2=O)ccc1O was tested, and the Potency was 5.59 µM (active). COc1cc(-c2noc(C)c2/C=C/c2ccc(OC(C)=O)cc2)cc(OC)c1OC was tested, and the Potency was 0.627 µM (active). CCOC(=O)/C(=C/C1=CC(=C/N(C)C)/C(=O)O1)C(C)=O gave a max response of 1.47%. Nc1c(C(=O)c2ccc(Cl)cc2)sc2nc3c(cc12)CCC3 was tested, and the Potency was 16.4 µM (active). For Nc1ncnc2c1ncn2[C@@H]1O[C@H](CNCc2ccc(OCc3ccccc3)cc2)[C@@H](O)[C@H]1O, the Potency was 12.5 µM (active). In the case of COc1ccccc1N1CCN(C(=O)c2ccc3ncsc3c2)CC1, the Potency is reported as 17.7 µM (active). COc1cc2c(cc1OC)C1=CC(=O)C(=O)N1C(C)(C)C2 was tested, and the Potency was 14 µM (active). CC(=O)c1c(C)[nH]c(C(=O)Nc2ccc(Cl)cc2F)c1C was tested, and the max response was -22.8%. Compound NC(=S)N/N=C/c1ccccc1OC(=O)/C=C/c1ccccc1 has a max response of 5.74%. With CSc1ccc(C2NC(=O)c3ccccc3N2)cc1 (centres undefined) the Potency was 11.2 µM (active). With C[n+]1ccc(/C=C/c2c[nH]c3ccccc23)cc1 the Potency was 8.2 µM (active). For COc1ccc(-c2n[nH]c3c2CN(C(=O)c2ccc(OC)c(OC)c2)CC3)cc1, the Potency was 9.94 µM (active). In the case of CCCOc1ccccc1C1CC(=O)NC2=C1C(=O)CCC2 (centres undefined), the Potency is reported as 6.27 µM (active). In the case of O=C1/C(=C/c2ccc(O)cc2)SC(=S)N1Cc1cccnc1, the max response is reported as -0.458%. C(=Cc1c[nH]c2ccccc12)c1ccc2ccccc2n1 was tested, and the Potency was 20.6 µM (active). With CCN(CC)C(=O)CSC(Nc1cccc(F)c1)=C(C#N)C#N the Potency was 13 µM (active). With COc1cc2cc(-c3ccc(OC)c(OC)c3C)nc(N)c2cc1OC the Potency was 2.8 µM (active). With Cc1ccnc(NC(=O)Nc2ccc3c(c2)N(C)C(=O)CS3)c1 the Potency was 2.59 µM (active). With Cc1nnc(NC(=O)c2sc3nc(-c4cccs4)cc(C(F)(F)F)c3c2N)s1 the Potency was 2.59 µM (active). COC(=O)c1sccc1S(=O)(=O)N(CC(=O)Nc1cc(F)ccc1F)c1ccc(C)c(C)c1 showed a max response of -2.7%. In the case of C=CCN1C=CC(=CC=C(C#N)C#N)C=C1, the Potency is reported as 12.5 µM (active). For Cc1ccc(/C=C2/NC(=O)N(Cc3ccccc3F)C2=O)s1, the Potency was 8.2 µM (active). For Cn1c(=O)c2cc(NC(=O)NCc3ccccc3)ccc2n1C/C=C/c1ccccc1, the Potency was 15.8 µM (active). For COc1cccc(OCc2nc3ncc(Br)cc3[nH]2)c1, the Potency was 3.14 µM (active). Cc1ccc(CNC(=O)c2cccc3c2C(=O)c2ccc(N4CCCCC4)cc2S3(=O)=O)cc1 was tested, and the Potency was 18.4 µM (active). Cn1nnnc1SCCNCc1cc(Br)ccc1OCc1ccccc1Cl showed a max response of -13.4%. In the case of COc1ccc(NC(=O)c2c(Cl)n(C)c3ccccc23)cc1, the Potency is reported as 14 µM (active). In the case of O=C1C=CC(O)(c2cc(=O)c3c(O)cc(O)cc3o2)C=C1, the Potency is reported as 7.9 µM (active). Cc1noc(C)c1COc1ccc(C(=O)NNC(=O)c2ccccc2)cc1 was tested, and the Potency was 5.59 µM (active). In the case of Cc1sc2ncn(CC(=O)NCc3ccccc3)c(=O)c2c1C, the max response is reported as -26.2%. Cc1ccc(/C=N/NC(=O)c2ccc3ccccc3c2)s1 was tested, and the Potency was 1.58 µM (active). For Cc1ccccc1NCC(=O)N=Nc1c(O)[nH]c2ccc([N+](=O)[O-])cc12, the max response was -0.0304%. Cc1nc2cc(NC(=O)CSc3nc4c(C)cccc4cc3C#N)ccc2s1 was tested, and the Potency was 20.6 µM (active). For CN(C)c1ccc(/C=C/c2cc(N(C)C)nc3ccccc23)cc1, the Potency was 6.51 µM (active). In the case of Cc1ccc(C(=O)NN(C)c2nc3ccccc3nc2C(F)(F)F)cc1, the Potency is reported as 6.27 µM (active). For OCC[n+]1ccc(/C=C/c2c[nH]c3ccccc23)cc1, the Potency was 18.4 µM (active). With O=C(c1ccccc1F)n1c2c(c3ccccc31)CCCC2 the Potency was 15.8 µM (active). With CN(C)c1ccccc1-c1cc(NC=O)c2ncc(-c3cccc(C(F)(F)F)c3)n2c1 the Potency was 12.5 µM (active). CCOC(=O)c1cc(-c2ccccc2C)n(CC2CC(c3ccc(OC)cc3)=NO2)n1 (centres undefined) showed a max response of -3.65%. C=C1C(=O)O[C@@H]2[C@H]1[C@@H](OC(=O)/C(C)=C/C)C/C(C)=C\C(=O)/C=C(\C)[C@@H]2O was tested, and the Potency was 15.8 µM (active). In the case of COc1ccc(-c2cc(C(F)F)n3ncc(C(=O)N4CCc5ccccc54)c3n2)cc1, the Potency is reported as 2.23 µM (active). Cc1cc(=O)oc2cc(OCC(=O)N3c4ccccc4CC3C)ccc12 (centres undefined) was tested, and the Potency was 4.44 µM (active). For Cn1c(=O)c2cc(NC(=O)NCc3ccc(F)cc3)ccc2n1C/C=C/c1ccccc1, the Potency was 5.59 µM (active). With CN(Cc1cnn(Cc2ccccc2)c1)C(=O)c1cccc(S(=O)(=O)N2CCOCC2)c1 the Potency was 11.2 µM (active). For COc1ccc(/C=N/NC(=O)c2cccnc2)cc1CSc1ccccn1, the Potency was 5.59 µM (active). With Cc1ccc2c(c1)C=CC(C#N)N2C(=O)c1ccccc1 (centres undefined) the Potency was 4.98 µM (active). Compound Cn1c2ccccc2c2ccc3c(c21)C(=O)C=CC3=O has a max response of 10.2%. In the case of N#CCc1ccc(NC(=O)/C=C/c2ccc([N+](=O)[O-])o2)cc1, the Potency is reported as 13 µM (active). In the case of Cc1cc(C)cc(NC(=O)/C=C/c2ccc([N+](=O)[O-])s2)c1, the Potency is reported as 13 µM (active). In the case of C=C(NC(=O)C(=C)NC(=O)c1csc(C2=NC3c4csc(n4)C4NC(=O)c5csc(n5)C(C(C)(O)C(C)O)NC(=O)C5CSC(=N5)/C(=C/C)NC(=O)C(C(C)O)NC(=O)c5csc(n5)C3(CC2)NC(=O)C(C)NC(=O)C(=C)NC(=O)C(=C)NC(=O)C(C(C)C)NC2C=Cc3c(C(C)O)cc(nc3C2O)C(=O)OC4C)n1)C(N)=O (centres undefined), the Potency is reported as 7.04 µM (active). In the case of N#Cc1ccc(-c2cccnc2)nc1SCC(=O)c1ccccc1, the Potency is reported as 2.91 µM (active). In the case of CCc1ccc(CNC(=O)Cc2ccc(NC(=O)C3=C(C)OCCS3)cc2)cc1, the Potency is reported as 0.886 µM (active). In the case of O=CNc1ccc2c3c(cccc13)-c1ccccc1-2, the Potency is reported as 11.2 µM (active). With CC[n+]1c(/C=C/Nc2ccccc2)oc2ccc(OC)cc21 the Potency was 14.6 µM (active). With O=c1[nH]ncc2c3ccccc3n(Cc3cccc(Cl)c3)c12 the Potency was 18.4 µM (active). Cc1cc2nc(SCCOC(=O)Nc3cccc(Cl)c3)nc(C)c2cc1C gave a max response of 0.137%. In the case of CCCn1nc(C(=O)N2CC(=O)Nc3ccccc32)c2ccccc2c1=O, the Potency is reported as 7.04 µM (active).
